The source of these data is PubChem BioAssay AID2551 (National Center for Advancing Translational Sciences (NCATS), 2010).

Hit rate of the full screen: of about 310,000 compounds, about 17,000 (5.5%) were called active. Not shown: some 11% with an inconclusive outcome. Shown is part of a subset that was picked to be rich in actives. Where a call stands in place of a potency, no number is given. Unmarked numbers belong to inactive results. Calls come from the whole dose curve; as a rule, active = well fitted inhibition curve with a large enough effect; inconclusive = small, poorly fitted or top-dose-only effect, or effect the other way; inactive = no such curve, though single readings can be large or run the other way.
Potency is the fitted concentration of half-maximal effect.

The target of this assay is Nuclear receptor ROR-gamma (Mus musculus) (UniProt P51450). Nature of the assay: qHTS for inhibitors of ROR gamma transcriptional activity. Note: nearly all actives have a fitted effect of over 60% in size. As to conditions: Drosophila S2 Gal4-RORgamma UAS-luciferase reporter, 20 h; series mostly up to 53.6 µM. An excerpt: NIH Molecular Libraries Probe Production Network [MLPCN] NIH Chemical Genomics Center [NCGC] MLPCN Grant: R03 DA026211-01 Assay Provider: Dan Littman, New York University Assay Overview: The retinoic acid-related orphan receptor (ROR) gamma is a transcription factor that has a central role in the differentiation of Th17 cells, a subset of T helper cells that secrete the inflammatory cytokines IL-17, IL-17F, and IL-22. Th17 cells have been implicated in graft versus host disease, autoimmune disease and asthma. ROR gamma is induced in naive T helper cells in the presence of TGF-beta combined with IL-6, IL-21, or IL-23, and thereafter directs the expression of the Th17 lineage cytokines. To study the mechanism of action of ROR gamma, an insect cell-based assay was screened. This Drosophila Schneider cell line was stably transfected with two vectors: a gene expressing a fusion of the Gal4 DNA binding domain and ROR gamma transactivation domain under the control of the metallothionine promoter and a Photinus luciferase reporter regulated by the Gal4 binding site enhancer, UAS. […] Small molecule inhibitors of ROR gamma activity are detected by a decrease in luciferase reporter activity.
Sequence of Nuclear receptor ROR-gamma (Mus musculus) (P51450 whole entry, looked up, the tested form may be a part): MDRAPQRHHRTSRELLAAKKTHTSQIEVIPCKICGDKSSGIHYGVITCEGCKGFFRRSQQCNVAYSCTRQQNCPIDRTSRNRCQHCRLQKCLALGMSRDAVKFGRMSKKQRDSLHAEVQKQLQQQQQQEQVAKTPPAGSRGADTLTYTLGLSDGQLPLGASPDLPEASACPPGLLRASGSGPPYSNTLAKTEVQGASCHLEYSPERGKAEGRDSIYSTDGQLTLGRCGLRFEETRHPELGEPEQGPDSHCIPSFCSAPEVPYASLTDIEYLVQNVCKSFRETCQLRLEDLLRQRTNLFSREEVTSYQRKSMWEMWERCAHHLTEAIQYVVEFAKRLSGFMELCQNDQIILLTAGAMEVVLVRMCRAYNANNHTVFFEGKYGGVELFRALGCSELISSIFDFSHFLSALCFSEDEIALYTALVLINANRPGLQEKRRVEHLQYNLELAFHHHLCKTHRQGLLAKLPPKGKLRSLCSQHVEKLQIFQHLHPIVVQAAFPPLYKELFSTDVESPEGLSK
Assay Protocol Summary: For screening, 600 cells in 4 uL/well were dispensed into white solid 1536-well plates (Grenier) using a solenoid-based dispenser. Following transfer of 23 nL compound or DMSO vehicle by a pin tool, the plates were incubated 1 hr at ambient temperature, and 1 uL/well copper sulfate (700 uM final concentration) was added. The plates were centrifuged 15 s at 1000 RPM and incubated 20 hr at ambient temperature. After addition of 1.5 uL Photinus luciferase detection reagent, the plates were incubated 10 min at ambient temperature and then read by an ViewLux (Perkin Elmer) to detect luminescence. Keywords: NIH Roadmap, MLPCN, MLI, MLSMR, qHTS, NCGC, qHTS, nuclear hormone receptor, retinoic acid-related orphan receptor, ROR gamma
With `CC(CN1CCOCC1)OC(=O)c1ccc(Cl)cc1Cl` (configuration not stated), the Potency entry was “inactive”. Consider `CCC(C)(C)NC(=O)CN(C(=O)CCC(=O)Nc1nccs1)c1ccc2c(c1)OCO2`, for which the Potency result is “inactive”. As for `CCOc1ccc(-c2nc(N)ncc2-c2ccccc2OC)c(O)c1`, the Potency entry is “inactive”.

Regarding `CC1=NN(Cc2ccccc2)C(=O)/C1=C/c1ccc(N(C)C)cc1`, the Potency entry was “inactive”. Still for that read-out and setting: then `CN(CCOc1ccccc1)Cc1nc2cc(Cl)ccc2c(=O)[nH]1`, with 4.47 µM (active). `CC1(C)Cc2ccccc2/C(=C/C(=O)c2ccccc2)N1`: the Potency entry is “inactive”. The same measure, in the same setting: as for `O=C(O)CC(c1ccccc1F)N1Cc2ccccc2C1=O` (configuration not stated), the entry is “inactive”; as for `CCOc1cccc(/C=C/c2ccc3ccccc3n2)c1OC(C)=O`, 3.98 µM (active). As for `COc1cc(CO)ccc1OCC(=O)Nc1cccc2ccccc12`, the Potency result is “inactive”.

Consider `O=C(CN(Cc1ccccc1)C(=O)CCC(=O)Nc1ccccn1)NCCc1ccccc1`, for which the Potency result is “inactive”. On the same count and under the same terms, as for `CCc1ccc(NC(=O)CCNS(=O)(=O)c2cccs2)cc1`, the entry is “inactive”; as for `CCOC(=O)c1c(NC(=O)c2ccc(Br)o2)sc2c1CCCC2`, “inactive”; as for `S=c1[nH]nc(/C=C/c2ccccc2)o1`, 12.6 µM (active). The same measure, in the same setting: then `CCCCNC(=O)c1ccc(-n2c(=S)[nH]c3ccccc3c2=O)cc1`, with “inactive”. Same read-out and setting: as for `CC(/C=C/c1ccccc1)=N\NC(=O)C1CC1(C)c1ccccc1` (configuration not stated), the entry is “inactive”; as for `Cc1c(C(=O)N2CCCC2)c(S(=O)(=O)NCC(C)c2ccccc2)c(C)n1C` (configuration not stated), “inactive”; as for `Cc1ccc(SC(CC(=O)c2ccc(C(C)(C)C)cc2)C(=O)O)cc1` (configuration not stated), 1.41 µM (active). For `COc1ccc(CCNS(=O)(=O)c2ccc(F)cc2)cc1OC`, the Potency entry is “inactive”. Same read-out and setting: then `Cn1c(-c2sccc2OCc2cccc(C(F)(F)F)c2)n[nH]c1=S`, with 4.47 µM (active); and `O=C1CN(C(=O)c2cc(F)cc(F)c2)c2ccccc2N1`, with “inactive”. Same read-out and setting: as for `COc1ccc(NC(=O)C(C)N2c3cccc4cccc(c34)S2(=O)=O)c(OC)c1` (configuration not stated), the entry is “inactive”. `OC(COc1ccc(F)cc1Cl)CN1CCc2ccccc2C1` (configuration not stated): the Potency entry is “inactive”. The same measure, in the same setting: as for `CCc1nnc(NC(=O)CCC(=O)N2CCN(c3cc(C)ccc3C)CC2)s1`, the entry is “inactive”.

For the compound `CC(=O)NCCn1c(SCC(=O)Nc2ccc(C)cc2)nc2ccccc2c1=O`, the Potency result was “inactive”. The same measure, in the same setting: as for `CC(=O)NCC(=O)NC1CCCc2c1cnn2-c1ccccc1F` (configuration not stated), the entry is “inactive”; as for `COc1ccc(NC(=S)N2CCC(NC(=O)c3cccc(F)c3)CC2)cc1`, “inactive”. Consider `CCc1ccc(NC(=O)C(=O)NNC(=O)c2cccs2)cc1`, for which the Potency result is “inactive”. For the compound `COc1ccccc1NC(=O)C(C)OC(=O)CC1CCCC1` (configuration not stated), the Potency result is “inactive”.

Regarding `CCC(=O)NCCc1nc2ccccc2n1CC`, the Potency entry was “inactive”. Same read-out and setting: then `O=C(CNC(=O)c1ccc(Br)o1)NCC1CCCO1` (configuration not stated), with “inactive”; and `CCn1c(=O)cc(O)c2ccccc21`, with “inactive”; and `COc1ccc(S(=O)(=O)N2CCC(C(=O)NCc3ccco3)CC2)cc1C`, with “inactive”. Same read-out and setting: as for `Cc1cc(=O)[nH]c(=S)[nH]1`, the entry is “inactive”.

Consider `COc1ccc(CCNC(=O)CCCCCNC(=O)N2CCn3c2nc2ccccc23)cc1OC`, for which the Potency entry was “inactive”. Turning to `CCCC(=O)N(CCN1CCOCC1)c1nc2ccc(OCC)cc2s1`, the Potency result was “inactive”.

Consider `Cc1cnc(NC(=O)c2ccccn2)s1`, for which the Potency is 0.794 µM (active). With `O=C(NCCc1ccccc1)c1ccc2c(c1)N(Cc1ccccc1)CCS2`, the Potency result is “inactive”. The same measure, in the same setting: then `CN(C)c1ccc(CNC(=O)CN2C(=O)COc3ccc(S(=O)(=O)N4CCCC4)cc32)cc1`, with “inactive”.

For the compound `Cc1ccc(C2CCN(C(=S)Nc3cccc(Cl)c3)C2)cc1` (configuration not stated), the Potency was 10 µM (active). Still for that read-out and setting: as for `COc1ccccc1NC(=O)CN(c1ccccc1OC)S(=O)(=O)c1ccccc1`, the entry is “inactive”; as for `CCn1c(C(C)NC(=O)c2ccc(C)cc2)n[nH]c1=S` (configuration not stated), “inactive”. Still for that read-out and setting: then `Cc1ccc(C)c(C(C)NC(=O)C2CCCO2)c1` (configuration not stated), with “inactive”; and `O=C(CCCCCn1c(=S)[nH]c2cc3c(cc2c1=O)OCO3)N1CCN(c2ccc(F)cc2)CC1`, with 4.47 µM (active). In the case of `CCCC[C@]12Cc3cc(OC)c(OC)cc3C(O1)C1=C(CC3(CCCCC3)OC1=O)O2`, the activity change, negative = inhibition is 3.02% [at 10 µM].

On to `COCCOC(=O)C1=C(C)NC(=O)NC1c1cc2c(cc1Br)OCO2` (configuration not stated), for which the Potency entry is “inactive”. The same measure, in the same setting: as for `O=C1C=CC(=O)N1c1ccc(N2CCCCC2)cc1`, the figure is 5.62 µM (active); as for `COCCNC(=O)COc1ccc(N(C)S(=O)(=O)c2ccc3ccccc3c2)cc1`, “inactive”; as for `Cc1ccc(NC(=O)C2CC2c2ccccc2)cc1` (configuration not stated), “inactive”. For the compound `COC(=O)c1cccnc1NC(=S)NC(C)C`, the Potency is 1.78 µM (active). `Cc1cccc(Br)c1`: the Potency entry was “inactive”. The same measure, in the same setting: then `CCCCNC(=O)CN1C(=O)NC(Cc2ccccc2)(Cc2ccccc2)C1=O`, with “inactive”. The same measure, in the same setting: then `CC(C(=O)Nc1ccc(O)c(C(=O)O)c1)N1C(=O)/C(=C/c2cccs2)SC1=S` (configuration not stated), with “inactive”.
